Measured values: the supplement of paper PMC10077471
Whole data set: some 1,900 compounds, median “excess over highest single agent (ExcessHSA) synergy score, 6x6 matrix” near -83, cut for the lowest 2% near -370. Only a selection was taken, and the lowest values are over-represented in it overall.

Each molecule was assayed on NCI-H446 (assay: excess over highest single agent (ExcessHSA) synergy score, 6x6 matrix; higher = less synergy (more negative = stronger synergy)). Details: 72 h; CellTiter-Glo viability.
In the case of `Cc1cc(CN2CCN(c3c(Br)cnc4nc(-c5ccc(N6CCN(C)CC6)cc5)[nH]c34)CC2)no1` + Cc1sc2c(c1C)C(c1ccc(Cl)cc1)=N[C@@H](CC(=O)OC(C)(C)C)c1nnc(C)n1-2 [NCGC00250412-19], the “excess over highest single agent” value is reported as -107. In the case of `CN(C)c1ccc(-c2nc3ncc(Cl)c(N4CCN(CC(=O)Nc5nccs5)CC4)c3[nH]2)cc1` + Cc1sc2c(c1C)C(c1ccc(Cl)cc1)=N[C@@H](CC(=O)OC(C)(C)C)c1nnc(C)n1-2 [NCGC00250412-19], the “excess over highest single agent” value is reported as -382. With `CCC(=O)N[C@H]1CC[C@H](C(=O)N(C)c2ccc(-c3nc4ccccc4o3)cc2)C1` + Cc1sc2c(c1C)C(c1ccc(Cl)cc1)=N[C@@H](CC(=O)OC(C)(C)C)c1nnc(C)n1-2 [NCGC00250412-19] the “excess over highest single agent” value was -57. In the case of `CC(C)[C@H](C(=O)Nc1ccc(C(=O)NO)cc1)c1ccccc1` + Cc1sc2c(c1C)C(c1ccc(Cl)cc1)=N[C@@H](CC(=O)OC(C)(C)C)c1nnc(C)n1-2 [NCGC00250412-19], the “excess over highest single agent” value is reported as -112. With `CC(C)(C)OC(=O)Nc1ccc(-c2cc(C(=O)NCCCCCCC(=O)NO)no2)cc1` + Cc1sc2c(c1C)C(c1ccc(Cl)cc1)=N[C@@H](CC(=O)OC(C)(C)C)c1nnc(C)n1-2 [NCGC00250412-19] the “excess over highest single agent” value was -161. `COc1ccc2c(c1OC)CN1CCc3cc4c(cc3C1C2)OCO4` (configuration not stated) + Cc1sc2c(c1C)C(c1ccc(Cl)cc1)=N[C@@H](CC(=O)OC(C)(C)C)c1nnc(C)n1-2 [NCGC00250412-19] was tested, and the “excess over highest single agent” value was -109. In the case of `COc1cc2c(cc1OC)[C@@H]1Cc3ccc(OC)c(OC)c3CN1CC2` + Cc1sc2c(c1C)C(c1ccc(Cl)cc1)=N[C@@H](CC(=O)OC(C)(C)C)c1nnc(C)n1-2 [NCGC00250412-19], the “excess over highest single agent” value is reported as -95.9. In the case of `Cc1cccc(-c2[nH]c(C(C)(C)C)nc2-c2ccc3c(c2)OCO3)n1` + Cc1sc2c(c1C)C(c1ccc(Cl)cc1)=N[C@@H](CC(=O)OC(C)(C)C)c1nnc(C)n1-2 [NCGC00250412-19], the “excess over highest single agent” value is reported as -84.7. For `O=C(O)[C@H]1O[C@@H](Oc2cc3oc(-c4ccccc4)cc(=O)c3c(O)c2O)[C@H](O)[C@@H](O)[C@@H]1O` + Cc1sc2c(c1C)C(c1ccc(Cl)cc1)=N[C@@H](CC(=O)OC(C)(C)C)c1nnc(C)n1-2 [NCGC00250412-19], the “excess over highest single agent” value was -92.6. In the case of `NC(=O)Nc1cc(-c2ccc(CN3CCOCC3)cc2)sc1C(N)=O` + Cc1sc2c(c1C)C(c1ccc(Cl)cc1)=N[C@@H](CC(=O)OC(C)(C)C)c1nnc(C)n1-2 [NCGC00250412-19], the “excess over highest single agent” value is reported as -229. `CC/C=C\CC1C(=O)CCC1CC(=O)OC` (configuration not stated) + Cc1sc2c(c1C)C(c1ccc(Cl)cc1)=N[C@@H](CC(=O)OC(C)(C)C)c1nnc(C)n1-2 [NCGC00250412-19] was tested, and the “excess over highest single agent” value was 223. With `Cn1cnc(-c2cc3nccc(Oc4ccc(NC(=S)NC(=O)Cc5ccccc5)cc4F)c3s2)c1` + Cc1sc2c(c1C)C(c1ccc(Cl)cc1)=N[C@@H](CC(=O)OC(C)(C)C)c1nnc(C)n1-2 [NCGC00250412-19] the “excess over highest single agent” value was -36.3. For `O=C(N[C@@H](COc1ccc2[nH]c(=O)[nH]c2c1)c1ccccc1)c1cccn(Cc2ccc(F)c(F)c2)c1=O` + Cc1sc2c(c1C)C(c1ccc(Cl)cc1)=N[C@@H](CC(=O)OC(C)(C)C)c1nnc(C)n1-2 [NCGC00250412-19], the “excess over highest single agent” value was -158. With `OC1CCC(Nc2ncc3nc(Nc4c(F)cc(F)cc4F)n([C@@H]4CCOC4)c3n2)CC1` (some centres not stated) + Cc1sc2c(c1C)C(c1ccc(Cl)cc1)=N[C@@H](CC(=O)OC(C)(C)C)c1nnc(C)n1-2 [NCGC00250412-19] the “excess over highest single agent” value was 17.3. With `CCc1c2c(nc3ccc(OC(=O)N4CCC(N5CCCCC5)CC4)cc13)-c1cc3c(c(=O)n1C2)COC(=O)[C@]3(O)CC` + Cc1sc2c(c1C)C(c1ccc(Cl)cc1)=N[C@@H](CC(=O)OC(C)(C)C)c1nnc(C)n1-2 [NCGC00250412-19] the “excess over highest single agent” value was -249. In the case of `CN1CCN(Cc2ccc(NC(=O)Nc3ccc(Oc4cc(NC(=O)C5CC5)ncn4)cc3)cc2C(F)(F)F)CC1` + Cc1sc2c(c1C)C(c1ccc(Cl)cc1)=N[C@@H](CC(=O)OC(C)(C)C)c1nnc(C)n1-2 [NCGC00250412-19], the “excess over highest single agent” value is reported as -34.2. For `COCC1OC(=O)c2coc3c2C1(C)C1=C(C3=O)C2CCC(O)C2(C)CC1OC(C)=O` (configuration not stated) + Cc1sc2c(c1C)C(c1ccc(Cl)cc1)=N[C@@H](CC(=O)OC(C)(C)C)c1nnc(C)n1-2 [NCGC00250412-19], the “excess over highest single agent” value was -423. In the case of `CC(C)c1cc(C(=O)N2Cc3ccc(CN4CCN(C)CC4)cc3C2)c(O)cc1O` + Cc1sc2c(c1C)C(c1ccc(Cl)cc1)=N[C@@H](CC(=O)OC(C)(C)C)c1nnc(C)n1-2 [NCGC00250412-19], the “excess over highest single agent” value is reported as -247. With `CC(C)(O)CC(=O)NCCn1ccc2ncnc(Nc3ccc(Oc4cccc(C(F)(F)F)c4)c(Cl)c3)c21` + Cc1sc2c(c1C)C(c1ccc(Cl)cc1)=N[C@@H](CC(=O)OC(C)(C)C)c1nnc(C)n1-2 [NCGC00250412-19] the “excess over highest single agent” value was 16.5. In the case of `CC[C@@]1(O)C(=O)OCc2c1cc1n(c2=O)Cc2cc3c(CN(C)C)c(O)ccc3nc2-1` + Cc1sc2c(c1C)C(c1ccc(Cl)cc1)=N[C@@H](CC(=O)OC(C)(C)C)c1nnc(C)n1-2 [NCGC00250412-19], the “excess over highest single agent” value is reported as -475. In the case of `CC(=O)N(C)C1(c2ccccc2)CCN(CCC[C@]2(c3ccc(Cl)c(Cl)c3)CCCN(C(=O)c3ccccc3)C2)CC1` + Cc1sc2c(c1C)C(c1ccc(Cl)cc1)=N[C@@H](CC(=O)OC(C)(C)C)c1nnc(C)n1-2 [NCGC00250412-19], the “excess over highest single agent” value is reported as -142. With `CC[C@H](CC#N)OC(=O)N[C@@H](C)c1cccc(NC(=O)Nc2ccc(-c3cnco3)c(OC)c2)c1` + Cc1sc2c(c1C)C(c1ccc(Cl)cc1)=N[C@@H](CC(=O)OC(C)(C)C)c1nnc(C)n1-2 [NCGC00250412-19] the “excess over highest single agent” value was -174. With `Cc1ccc2c(c1)c1c(n2CCc2ccc(C)nc2)CCN(C)C1` + Cc1sc2c(c1C)C(c1ccc(Cl)cc1)=N[C@@H](CC(=O)OC(C)(C)C)c1nnc(C)n1-2 [NCGC00250412-19] the “excess over highest single agent” value was -121. For `C#Cc1cccc(Nc2ncnc3cc(OCCOC)c(OCCO)cc23)c1` + Cc1sc2c(c1C)C(c1ccc(Cl)cc1)=N[C@@H](CC(=O)OC(C)(C)C)c1nnc(C)n1-2 [NCGC00250412-19], the “excess over highest single agent” value was -46.8. In the case of `COc1cc2c(cc1OC)CN(CCc1ccc(NC(=O)c3cc(OC)c(OC)cc3NC(=O)c3cnc4ccccc4c3)cc1)CC2` + Cc1sc2c(c1C)C(c1ccc(Cl)cc1)=N[C@@H](CC(=O)OC(C)(C)C)c1nnc(C)n1-2 [NCGC00250412-19], the “excess over highest single agent” value is reported as 50.9. `C=C1/C(=C\C=C2/CCC[C@]3(C)[C@@H]([C@H](C)/C=C/C=C/C(O)(CC)CC)CC[C@@H]23)C[C@@H](O)C[C@@H]1O` + Cc1sc2c(c1C)C(c1ccc(Cl)cc1)=N[C@@H](CC(=O)OC(C)(C)C)c1nnc(C)n1-2 [NCGC00250412-19] was tested, and the “excess over highest single agent” value was 84.4. For `COc1ccc2cc1Oc1ccc(cc1)C[C@H]1c3cc(c(OC)cc3CCN1C)Oc1c(OC)c(OC)cc3c1[C@H](C2)N(C)CC3` + Cc1sc2c(c1C)C(c1ccc(Cl)cc1)=N[C@@H](CC(=O)OC(C)(C)C)c1nnc(C)n1-2 [NCGC00250412-19], the “excess over highest single agent” value was -432. In the case of `CC[C@@]1(O)C(=O)OCc2c1cc1n(c2=O)Cc2cc3ccccc3nc2-1` + Cc1sc2c(c1C)C(c1ccc(Cl)cc1)=N[C@@H](CC(=O)OC(C)(C)C)c1nnc(C)n1-2 [NCGC00250412-19], the “excess over highest single agent” value is reported as -249. In the case of `CCNC(=O)c1noc(-c2cc(C(C)C)c(O)cc2O)c1-c1ccc(CN2CCOCC2)cc1` + Cc1sc2c(c1C)C(c1ccc(Cl)cc1)=N[C@@H](CC(=O)OC(C)(C)C)c1nnc(C)n1-2 [NCGC00250412-19], the “excess over highest single agent” value is reported as -382. In the case of `CCN1CCC(n2cc(CNc3cc(Cl)c4ncc(C#N)c(Nc5ccc(F)c(Cl)c5)c4c3)nn2)CC1` + Cc1sc2c(c1C)C(c1ccc(Cl)cc1)=N[C@@H](CC(=O)OC(C)(C)C)c1nnc(C)n1-2 [NCGC00250412-19], the “excess over highest single agent” value is reported as 44.4. `CC[C@@]1(O)C(=O)OCc2c1cc1n(c2=O)Cc2cc3cc(O)ccc3nc2-1` + Cc1sc2c(c1C)C(c1ccc(Cl)cc1)=N[C@@H](CC(=O)OC(C)(C)C)c1nnc(C)n1-2 [NCGC00250412-19] was tested, and the “excess over highest single agent” value was -416. With `CN(C1CCc2c(c3ccccc3n2CC(=O)O)C1)S(=O)(=O)c1ccc(F)cc1` (configuration not stated) + Cc1sc2c(c1C)C(c1ccc(Cl)cc1)=N[C@@H](CC(=O)OC(C)(C)C)c1nnc(C)n1-2 [NCGC00250412-19] the “excess over highest single agent” value was -115. `CCOC(CN1C(=O)[C@](CC(=O)Nc2ccc(C)cc2)(NC(=O)Nc2ccc(C)cc2)c2ccccc21)OCC` + Cc1sc2c(c1C)C(c1ccc(Cl)cc1)=N[C@@H](CC(=O)OC(C)(C)C)c1nnc(C)n1-2 [NCGC00250412-19] was tested, and the “excess over highest single agent” value was -94.2. For `COC[C@H]1OC(=O)c2coc3c2[C@@]1(C)C1=C(C3=O)[C@@H]2CCC(=O)[C@@]2(C)C[C@H]1OC(C)=O` + Cc1sc2c(c1C)C(c1ccc(Cl)cc1)=N[C@@H](CC(=O)OC(C)(C)C)c1nnc(C)n1-2 [NCGC00250412-19], the “excess over highest single agent” value was -484. For `Cc1cccc(Nc2nc(N[C@@H]3CCCC[C@@H]3N)ncc2C(N)=O)c1` + Cc1sc2c(c1C)C(c1ccc(Cl)cc1)=N[C@@H](CC(=O)OC(C)(C)C)c1nnc(C)n1-2 [NCGC00250412-19], the “excess over highest single agent” value was -24. With `CCc1c2c(nc3ccc(O)cc13)-c1cc3c(c(=O)n1C2)COC(=O)[C@]3(O)CC` + Cc1sc2c(c1C)C(c1ccc(Cl)cc1)=N[C@@H](CC(=O)OC(C)(C)C)c1nnc(C)n1-2 [NCGC00250412-19] the “excess over highest single agent” value was -327. `COc1cc2ncnc(Nc3cc(Br)c(O)c(Br)c3)c2cc1OC` + Cc1sc2c(c1C)C(c1ccc(Cl)cc1)=N[C@@H](CC(=O)OC(C)(C)C)c1nnc(C)n1-2 [NCGC00250412-19] was tested, and the “excess over highest single agent” value was -207.
